The source of these data is PubChem BioAssay (Tox21).

The nature of experiment [1]: Nuclear factor erythroid 2-related factor 2/antioxidant responsive element (Nrf2/ARE) small molecule agonists: luciferase reporter gene qHTS assay in human keratinocytes (AID 1919969; further: nearly all actives have a fitted effect of over 35% in size). (In general: In a reporter assay the amount or activity of a reporter protein is the signal.)
Experiment [2] concerns the target Gonadotropin-releasing hormone receptor (Homo sapiens) (UniProt P30968). The experiment can be described thus: Human gonadotropin-releasing hormone receptor (GnRHR) small molecule agonists, calcium flux assay in GnRHR-HEK293 cells (AID 1920063). Further: nearly all actives have a fitted effect of over 35% in size. Further: potency means the concentration at half of the fitted maximal effect. The gist of the method: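 Compounds dissolved in DMSO are pin-transferred onto dye-loaded GnRHR-HEK293 cells, which were seeded 18 h before at 37 C/5% CO2. Calcium signal is read as fluorescence intensity at 1 s intervals for 3 min.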
Background: Calcium flux is commonly read through the fluorescence of an indicator in the cells.

The target in experiment [3] is KiSS-1 receptor (Homo sapiens) (UniProt Q969F8). As to the kind of experiment: Human kisspeptin (KISS1R) small molecule agonists, calcium flux assay in KISS1R-HEK293 cells (AID 1920064; active means well fitted activation curve with a large enough effect in the repeat runs). In outline:
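Cell line: HEK293, stable human KISS1R. Dye loading 1 h at 37 C after 18 h culture. Read: kinetic fluorescence, 480/540 nm, 3 min at 1 s intervals.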

Experiment [4] in a line: G protein-coupled receptor (GPCR) small molecule agonists, calcium flux assay: HEK293 wild type cell line counter screen (AID 1920065). The gist of the method:
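Tox21 10K compounds, 15 concentrations each in triplicate, pin-transferred in DMSO onto dye-loaded cells; kinetic read at 480/540 nm for 3 min, 1 s intervals.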

Experiment [5] in a line: p53 small molecule agonists, cell-based qHTS assay with human liver microsomes (AID 1963577). In outline: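 p53RE-bla cells, 4,000/well, compound added after 5 h, with human liver microsomes 0.5 mg/mL and NADPH 0.5 mg/mL final; 16 h at 37 C, then LiveBLAzer 2 h RT, fluorescence.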
Experiment [6] in a line: p53 small molecule agonists, cell-based qHTS assay with rat liver microsomes (AID 1963578). In outline:
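p53RE-bla cells, 4,000/well, pre-incubated 5 h, then given compounds plus rat liver microsomes (0.5 mg/mL final) and NADPH (0.5 mg/mL final). Incubation 16 h at 37 C; beta-lactamase reporter read by LiveBLAzer fluorescence after 2 h at room temperature.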

Experiment [7] is described as follows: p53 small molecule agonists, cell-based qHTS assay: qHTS cell viability counter screen (AID 1963581). Further: nearly all actives have a fitted effect of over 45% in size. Further: potency means the concentration at half of the fitted maximal effect. The gist of the method: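 ATP content measured by luminescence in HCT-116 p53RE-bla cells treated 16 h at 37 C, same wells as the reporter screen.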
On the technique in general: qHTS replaces the single test concentration by a dilution series.

Experiment [8] addresses 5-hydroxytryptamine receptor 2A (Homo sapiens) (UniProt P28223). As to the kind of experiment: 5-hydroxytryptamine receptor 2A (HTR2A) small molecule antagonists, cell-based qHTS assay (AID 1963586). Further: nearly all actives have a fitted effect of over 45% in size. Further: potency means the concentration at half of the fitted maximal effect. The gist of the method:
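CHO cells stably expressing human HTR2A were plated for 18 h at 37 C, then loaded with calcium dye for 1 h. Compounds were preincubated 5 min at room temperature before DOI (4 nM solution) was added. Kinetic fluorescence was read for 3 min.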

Experiment [9] has the same target. As to the kind of experiment: 5-hydroxytryptamine receptor 2A (HTR2A) small molecule agonists, cell-based qHTS assay (AID 1963587). Further: nearly all actives have a fitted effect of over 30% in size. The gist of the method:
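HTR2A-CHO cells, plated 18 h at 37 C/5% CO2, dye-loaded 1 h at 37 C; compounds in DMSO added by pin tool (agonist mode). Intracellular calcium flux read as kinetic fluorescence on FDSS over 2 min at 1 s intervals.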

The target of experiment [10] is Muscarinic acetylcholine receptor M1 (Homo sapiens) (UniProt P11229). The experiment can be described thus: Cholinergic receptor muscarinic 1 (CHRM1) small molecule antagonists, cell-based qHTS assay (AID 1963588). Further: nearly all actives have a fitted effect of over 40% in size. Further: potency means the concentration at half of the fitted maximal effect. The gist of the method:
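Compounds were tested at 15 concentrations in three independent runs. Dye-loaded CHRM1-CHO cells were exposed 5 min at room temperature before stimulation by acetylcholine added at 50nM. Intracellular calcium was read kinetically on FDSS for 3 min.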

Experiment [11] shares this target. The experiment can be described thus: Cholinergic receptor muscarinic 1 (CHRM1) small molecule agonists, cell-based qHTS assay (AID 1963589). Further: nearly all actives have a fitted effect of over 35% in size. The gist of the method:
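Homogeneous fluorescence calcium flux, agonist mode. Human M1-expressing CHO cells; compound dosed at 15 concentrations, three independent runs; signal sampled every 1 sec.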

In experiment [12] the target is Beta-2 adrenergic receptor (Homo sapiens) (UniProt P07550). As to the kind of experiment: Adrenergic beta2 receptor (ADRB2) small molecule antagonists, cell-based qHTS assay (AID 1963592). Further: series mostly up to about 92 µM; nearly all actives have a fitted effect of over 50% in size. In outline: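 Assay format: CHO-ADRB2 cells, 18-20hr seeding at 37C/5% CO2, then compound plus 1nM isoproterenol agonist mix for 0.5hr RT. Homogeneous time-resolved fluorescence cAMP detection after 1hr, expressed as 665/615 nm ratio.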

Experiment [13] shares this target. The experiment can be described thus: Adrenergic beta2 receptor (ADRB2) small molecule agonists, cell-based qHTS assay (AID 1963593).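 Further: CHO cells stably overexpressing human ADRB2.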 In outline: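 CHO cells stably over-expressing ADRB2 were plated overnight at 37C, then dosed with compounds plus a stimulation mix containing 100uM IBMX and 25uM Ro-20-1724 for 0.5hr at room temperature. cAMP was measured by HTRF competition, 1hr.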

Experiment [14] deals with D(2) dopamine receptor (Homo sapiens) (UniProt P14416). The experiment can be described thus: Dopamine D2 receptor (DRD2) small molecule agonists, cell-based qHTS assay (AID 1963594). Further: nearly all actives have a fitted effect of over 35% in size. The gist of the method: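 HEK293 cells stably expressing DRD2 were cultured 24 h at 37 C, then given Ro20-1724 (0.1 mM final) and compounds for 10 min at room temperature. NKH477 (200nM) was then added for 30 min. cAMP was read by HTRF.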

The nature of experiment [15]: p53 small molecule agonists, cell-based qHTS assay with human liver microsomes: qHTS cell viability counter screen (AID 1963579). Further: nearly all actives have a fitted effect of over 45% in size. The gist of the method: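 p53RE-bla cells, 4,000/well, dosed 5 hours after plating, with human liver microsomes (0.5 mg/mL final) plus NADPH (0.5 mg/mL final), 16 hours at 37 C. Viability read as CellTiter-Glo luminescence after 30 min at room temperature.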

Experiment [16] can be described thus: p53 small molecule agonists, cell-based qHTS assay with rat liver microsomes: qHTS cell viability counter screen (AID 1963580). Further: nearly all actives have a fitted effect of over 45% in size. The gist of the method: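 Counter screen for cytotoxicity under metabolic activation: rat liver microsomes and NADPH, 0.5 mg/mL final each, added with compounds to p53RE-bla HCT-116 cells; 16 h at 37 C, then ATP luminescence read.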

Experiment [17] can be described thus: p53 small molecule agonists, cell-based qHTS assay (AID 1963582; active means well fitted activation curve with a large enough effect in the signal ratio in the repeat runs, not every such curve was filed as active; the % refers to the signal ratio). The gist of the method:
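16 h compound exposure (37 C) of p53 response element–bla cells, preceded by 5 h recovery at 37 C/5% CO2; read-out via LiveBLAzer B/G FRET substrate, 2 h RT, fluorescence intensity.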

The nature of experiment [18]: cAMP Responsive Elements (CRE) small molecule antagonists, cell-based qHTS assay (AID 1963591; active means well fitted inhibition curve with a large enough effect in the signal ratio in the repeat runs, not every such curve was filed as active; the % refers to the signal ratio). The gist of the method:
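First, CRE-bla HEK293T cells settled 18 h at 37 C. Next, compound and 0.25 uM final NKH477 were applied for 3 h. Last, LiveBLAzer B/G substrate was loaded for 2 h at room temperature.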

Experiment [19] deals with D(2) dopamine receptor (Homo sapiens) (UniProt P14416). The experiment can be described thus: Dopamine D2 receptor (DRD2) small molecule antagonists, cell-based qHTS assay (AID 1963595; active means well fitted inhibition curve with a large enough effect in the signal ratio in the repeat runs, with a control signal flat; the % refers to the signal ratio). In outline:
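Antagonism was scored as restored cAMP in HEK293-DRD2 cells. These cells were stimulated with 200 nM NKH477 and 12 nM quinpirole for 30 min at room temperature, in the presence of 0.1 mM Ro20-1724.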

Experiment [20] in a line: cAMP Responsive Elements (CRE) small molecule agonists, cell-based qHTS assay (AID 1963590). The gist of the method:
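HEK 293T cells stably bearing CRE-bla were plated at 2,000 cells per well and rested 18 h. Compounds, positive controls or DMSO were added for 3 h at 37 C. LiveBLAzer B/G substrate was then loaded for 2 h at room temperature.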

Structures are written as SMILES. Values without a mark were called inactive. Inconclusive results are not listed. Calls of active or inactive are those of the source. Unless noted, the call rests on the fitted dose curve.
On the % scale 0 is the no-effect control and ±100 the full control effect.

Chain of Muscarinic acetylcholine receptor M1 (Homo sapiens) (P11229 whole entry, looked up): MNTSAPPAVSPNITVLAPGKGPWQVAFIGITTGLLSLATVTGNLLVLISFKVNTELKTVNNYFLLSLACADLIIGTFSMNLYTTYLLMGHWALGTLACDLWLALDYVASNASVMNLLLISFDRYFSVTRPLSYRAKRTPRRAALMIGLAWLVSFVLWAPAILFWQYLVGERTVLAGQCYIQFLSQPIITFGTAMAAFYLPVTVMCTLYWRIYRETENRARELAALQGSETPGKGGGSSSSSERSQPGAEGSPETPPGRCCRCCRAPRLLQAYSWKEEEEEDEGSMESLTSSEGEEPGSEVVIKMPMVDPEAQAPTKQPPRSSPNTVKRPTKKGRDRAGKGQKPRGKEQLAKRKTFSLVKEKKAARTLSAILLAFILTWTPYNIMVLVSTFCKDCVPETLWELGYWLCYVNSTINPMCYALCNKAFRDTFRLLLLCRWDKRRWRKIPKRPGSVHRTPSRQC
Chain of D(2) dopamine receptor (Homo sapiens) (P14416 whole entry, looked up): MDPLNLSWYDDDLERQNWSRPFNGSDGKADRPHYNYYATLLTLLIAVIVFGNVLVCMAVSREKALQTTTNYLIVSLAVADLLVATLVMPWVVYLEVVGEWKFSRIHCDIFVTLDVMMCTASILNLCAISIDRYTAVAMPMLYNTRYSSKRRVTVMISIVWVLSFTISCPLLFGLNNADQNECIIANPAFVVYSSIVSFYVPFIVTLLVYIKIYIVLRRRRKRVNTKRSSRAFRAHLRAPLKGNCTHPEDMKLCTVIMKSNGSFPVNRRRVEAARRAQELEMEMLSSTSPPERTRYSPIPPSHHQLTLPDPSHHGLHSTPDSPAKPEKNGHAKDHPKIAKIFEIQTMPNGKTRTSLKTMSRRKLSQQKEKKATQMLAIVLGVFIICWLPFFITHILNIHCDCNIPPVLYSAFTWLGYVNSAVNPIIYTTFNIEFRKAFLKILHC
Chain of KiSS-1 receptor (Homo sapiens) (Q969F8 whole entry, looked up): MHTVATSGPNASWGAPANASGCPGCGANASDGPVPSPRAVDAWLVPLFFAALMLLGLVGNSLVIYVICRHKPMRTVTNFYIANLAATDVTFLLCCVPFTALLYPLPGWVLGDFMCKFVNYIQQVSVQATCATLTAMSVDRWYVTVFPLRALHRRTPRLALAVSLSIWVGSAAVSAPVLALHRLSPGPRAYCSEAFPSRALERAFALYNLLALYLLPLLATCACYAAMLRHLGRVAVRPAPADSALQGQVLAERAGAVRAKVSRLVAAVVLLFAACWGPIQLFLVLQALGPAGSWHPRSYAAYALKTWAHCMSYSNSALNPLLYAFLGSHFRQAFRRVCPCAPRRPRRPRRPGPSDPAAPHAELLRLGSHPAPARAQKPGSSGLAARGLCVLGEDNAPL
Chain of Beta-2 adrenergic receptor (Homo sapiens) (P07550 whole entry, looked up): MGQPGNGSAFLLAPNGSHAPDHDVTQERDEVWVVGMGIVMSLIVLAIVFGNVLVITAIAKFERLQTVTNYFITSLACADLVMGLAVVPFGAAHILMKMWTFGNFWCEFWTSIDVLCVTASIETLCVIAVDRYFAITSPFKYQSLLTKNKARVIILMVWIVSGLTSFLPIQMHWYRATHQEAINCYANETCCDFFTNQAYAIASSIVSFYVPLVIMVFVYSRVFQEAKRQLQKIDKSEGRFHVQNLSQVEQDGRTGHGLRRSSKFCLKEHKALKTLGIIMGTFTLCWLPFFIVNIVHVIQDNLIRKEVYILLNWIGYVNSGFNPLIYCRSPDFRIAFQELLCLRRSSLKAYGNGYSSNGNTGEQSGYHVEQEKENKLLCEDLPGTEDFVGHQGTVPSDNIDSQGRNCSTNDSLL
Chain of Gonadotropin-releasing hormone receptor (Homo sapiens) (P30968 whole entry, looked up): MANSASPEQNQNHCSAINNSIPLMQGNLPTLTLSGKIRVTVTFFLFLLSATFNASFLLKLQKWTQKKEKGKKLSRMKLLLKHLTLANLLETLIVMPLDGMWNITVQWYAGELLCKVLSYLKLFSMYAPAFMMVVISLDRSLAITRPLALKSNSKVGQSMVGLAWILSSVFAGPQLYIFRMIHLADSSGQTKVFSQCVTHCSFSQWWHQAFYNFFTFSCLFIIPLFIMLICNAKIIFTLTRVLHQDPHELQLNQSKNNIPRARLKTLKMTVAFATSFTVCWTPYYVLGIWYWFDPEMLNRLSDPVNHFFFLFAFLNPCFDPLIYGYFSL
Chain of 5-hydroxytryptamine receptor 2A (Homo sapiens) (P28223 whole entry, looked up): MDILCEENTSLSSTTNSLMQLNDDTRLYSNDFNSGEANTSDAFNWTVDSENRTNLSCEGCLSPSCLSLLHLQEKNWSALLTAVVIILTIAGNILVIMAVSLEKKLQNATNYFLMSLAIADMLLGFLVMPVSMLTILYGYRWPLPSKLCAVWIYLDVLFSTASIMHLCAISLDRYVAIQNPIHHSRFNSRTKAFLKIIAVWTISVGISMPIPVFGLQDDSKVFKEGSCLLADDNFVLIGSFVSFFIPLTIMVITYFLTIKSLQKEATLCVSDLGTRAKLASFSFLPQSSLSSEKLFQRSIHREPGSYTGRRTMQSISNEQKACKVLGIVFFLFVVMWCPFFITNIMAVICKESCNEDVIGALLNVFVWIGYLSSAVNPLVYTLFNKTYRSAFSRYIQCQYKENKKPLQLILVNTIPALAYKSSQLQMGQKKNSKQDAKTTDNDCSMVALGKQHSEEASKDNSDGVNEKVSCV

As to `CCCCCCCCCCCC(=O)NCCCN(C)C`, the Potency entry in [1], in [5], in [6], in experiment [9], in [11] and in experiment [12] was “inactive” each time. Besides, the Potency result in [13] and in experiment [14] was “inactive” each time. For the same compound, the Potency in [2] is 30.9 µM (active); in experiment [7], 32.4 µM (active); in experiment [8], 1.68 µM (active); in experiment [10], 8.4 µM (active). Also, the outcome in experiment [3] and in [4] was inactive.
Regarding `C=CC1CO1` (centres undefined), the Potency result in [1], in experiment [2], in experiment [5], in [15], in experiment [16] and in [7] was “inactive” each time. For the same compound, the Potency entry in [17], in experiment [8], in experiment [9], in experiment [10], in experiment [11] and in [18] was “inactive” each time. The Potency result in experiment [12], in experiment [14] and in experiment [19] was “inactive” throughout. The result in experiment [3] and in experiment [4] was inactive.
On to `CC(C)C[C@@H](N)C(=O)O`, for which the activity, positive = activation in experiment [1] was -3.08% [at 19 µM]. Besides, in experiment [2], the activity change is 0.203% [at 11.8 µM, active compounds read high]. Besides, the activation in experiment [3] was -0.242% [at 15.8 µM]; in [4], -0.27% [at 11.8 µM]; in experiment [5] it was -1.67% [at 13.5 µM]; in experiment [6] it was -1.65% [at 13.6 µM]; in experiment [9] it was 2.38% [at 15.9 µM]; in experiment [11], 10.1% [at 15.8 µM]. The activation in experiment [20] was 0.0359% [at 19 µM]; in experiment [14], 5.36% [at 19 µM]. Besides, the activity change, negative = cytotoxicity in [7] is -2.8% [at 13.5 µM]. Besides, in experiment [10], the activity, negative = inhibition is 0.917% [at 12.6 µM]. In addition, the figures for the activity change, negative = inhibition in experiment [18], in experiment [12] and in [19] were -5.02% [at 18.9 µM], 9.37% [at 19 µM] and 4.57% [at 18.9 µM], respectively. In experiment [13], the Potency entry is “inactive”.
On to `Cc1cc(OI)c(C(C)C)cc1-c1cc(C(C)C)c(OI)cc1C`, for which the Potency entry in experiment [1], in [2], in experiment [5], in experiment [16], in [7] and in [17] was “inactive” throughout. Further, the Potency entry in experiment [8], in [9], in [10], in experiment [20], in [18] and in experiment [12] was “inactive” each time. Besides, the Potency entry in [13], in experiment [14] and in [19] was “inactive” each time. Besides, the result in experiment [3] and in experiment [4] was inactive.
`C/C(=N\[Si](C)(C)C)O[Si](C)(C)C`: the Potency entry in experiment [1], in [2], in experiment [5], in experiment [6], in experiment [15] and in experiment [16] was “inactive” each time. Further, the Potency entry in experiment [7], in experiment [17], in experiment [8], in [9], in experiment [11] and in [18] was “inactive” each time. Besides, the Potency entry in experiment [12], in experiment [14] and in [19] was “inactive” in each case. Further, in [3], the outcome was inactive.
On to `CCOC(=O)c1ccccc1O`, for which the Potency result in [1], in experiment [2], in [5], in experiment [16], in [17] and in experiment [8] was “inactive” in each case. For the same compound, the Potency entry in [9], in experiment [10], in experiment [11], in experiment [20], in [18] and in [12] was “inactive” each time. The Potency result in [13], in experiment [14] and in experiment [19] was “inactive” throughout. In addition, the result in experiment [3] and in [4] was inactive.
As for `COc1cc2c(cc1OC)C(=O)CC2`, the Potency result in experiment [1], in experiment [2], in experiment [5], in experiment [15], in experiment [16] and in experiment [7] was “inactive” in each case. Moreover, the Potency entry in experiment [17], in experiment [8], in [9], in [10], in [20] and in experiment [18] was “inactive” in each case. The Potency entry in [12], in experiment [14] and in experiment [19] was “inactive” in each case. In addition, the outcome in experiment [3] and in experiment [4] was inactive.
